We go through 23 compounds from PubChem BioAssay AID1531 (NMMLSC, 2009).

The whole screen tested about 290,000 compounds, of which about 3,300 (1.1%) were called active. The sample holds actives, similar compounds and a random draw of the others, so the mix is not that of the screen. Rule as the data show it: active = binding response below about 67% or above about 130%; inconclusive = no clear call, values can overlap the other calls; inactive = in between.

For this experiment, the target named is Mitogen-activated protein kinase kinase kinase 2 (Homo sapiens) (UniProt Q9Y2U5). As to the kind of experiment: wildtype MEKK2 PB1-MEK5 interaction, increase or decrease – biochemical, multiplex bead flow cytometry, Alexa488-MEK5, primary screen (AID 1531). The note with it: Alexa488-MEK5 binding to MEKK2 WT, at 10 µM, actives lie on both sides.
As to `CCN1CCN(CCNC(=O)c2ccc(/C=C3/Sc4ccccc4N(Cc4cccc(C)c4)C3=O)cc2)CC1`, the binding response (% of control) is 220% (active).

As to `Cc1cc(-c2ccc(C)c(S(=O)(=O)NCCCN(Cc3ccccc3)C(C)C)c2)on1`, the binding response (% of control) is 108% (inactive).

`COC(=O)CN1C(=O)[C@H]2[C@@H](/C=C/c3ccccc3)N3C(=O)CN(Cc4ccccc4)C(=O)[C@@]3(Cc3ccccc3)[C@H]2C1=O`: the binding response (% of control) was 95% (inactive).

`CCOC(=O)C1(CCOc2ccccc2)CCN(Cc2cc(OC)c(O)cc2Cl)CC1`: the binding response (% of control) was 126% (inactive).

With `O=C(Nc1ccccc1)c1ccc2c(c1)OCCCO2`, the binding response (% of control) was 105% (inactive).

Regarding `CCOC(=O)c1ccc(Nc2cc3ccccc3c(=O)[nH]2)cc1`, the binding response (% of control) was 99% (inactive).

With `Cc1ccc2c(c1)C1CN(C)CCC1N2S(=O)(=O)c1ccc(Oc2ccc([N+](=O)[O-])cc2)cc1` (stereo not drawn), the binding response (% of control) was 201% (active).

As to `CCOC(=O)c1c(NC(=O)c2ccc(S(=O)(=O)N(C)CC3CCCO3)cc2)sc2c1CC(C)(C)NC2(C)C` (stereo not drawn), the binding response (% of control) is 134% (active).

In the case of `O=C(NCCNc1ccccc1[N+](=O)[O-])c1ccccc1F`, the binding response (% of control) was 105% (inactive).

Consider `CCOc1cc(/C=C/c2nc3ccccc3c(=O)[nH]2)cc(Br)c1OC`, for which the binding response (% of control) was 98% (inactive).

Take `COc1ccc2nc(C)cc(Nc3cccc(C(=O)O)c3)c2c1`: the binding response (% of control) was 110% (inactive).

Take `CCCc1nn(C)c2c(=O)[nH]c(-c3cc(S(N)(=O)=O)ccc3OCC)nc12`: the binding response (% of control) is 105% (inactive).

For `O=C(c1ccco1)N1CCN(C(=S)Nc2cc(F)cc(F)c2)CC1`, the binding response (% of control) was 102% (inactive).

Consider `CCOc1ccccc1-c1cc(C(=O)N/N=C(\C)c2cccnc2)c2ccccc2n1`, for which the binding response (% of control) was 92% (inactive).

For `NS(=O)(=O)c1ccc(-c2ccc(/C=C3\SC(=O)NC3=O)o2)cc1`, the binding response (% of control) was 102% (inactive).

Take `CNC(C)C#Cc1ccc2sc3cc(OC)c(OC)cc3c(=O)c2c1` (stereo not drawn): the binding response (% of control) was 136% (active).

For the compound `COc1cccc(CNC(=O)C2CC(=O)N(C3CCCCCCC3)C2)c1` (stereo not drawn), the binding response (% of control) was 94% (inactive).

Consider `COc1ccc(CCNC(=O)CCNS(=O)(=O)c2cc(Br)cnc2N)cc1OC`, for which the binding response (% of control) is 106% (inactive).

Regarding `CC(C)(C)n1nc(Cc2cccc3ccccc23)c(C#N)c1N`, the binding response (% of control) is 98% (inactive).

Take `COc1ccccc1C(C)NC(=O)Cc1ccsc1` (stereo not drawn): the binding response (% of control) is 104% (inactive).

For the compound `Cc1cc(C)cc(N(CC(=O)N2CC=C(c3ccccc3)CC2)S(=O)(=O)c2c(C)noc2C)c1`, the binding response (% of control) is 112% (inactive).

With `COc1cc(CC(=O)N2CCC(n3nccc3NC(=O)C3CC3)CC2)cc(OC)c1OC`, the binding response (% of control) is 103% (inactive).

On to `COc1ccccc1OCC(O)CN1CCOCC1` (stereo not drawn), for which the binding response (% of control) is 109% (inactive).
